# The list is not random: actives were taken first. Their share in the collection is about 5.1%.
# S1P4 antag = S1P4 receptor antagonists, primary screen, cell-based | Sphingosine 1-phosphate receptor 4 (Homo sapiens), O95977 | S1P4-expressing cells, antagonist mode, reporter read-out | inhibition, % at 4.98 µM | 220,000 compounds, 0.26% hits | AID 1510, 2009; in the data active means inhibition above about 29%;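 further: 0% = wells stimulated with agonist and 100% = vehicle wells without agonist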
# Target sequence (O95977 whole entry, looked up): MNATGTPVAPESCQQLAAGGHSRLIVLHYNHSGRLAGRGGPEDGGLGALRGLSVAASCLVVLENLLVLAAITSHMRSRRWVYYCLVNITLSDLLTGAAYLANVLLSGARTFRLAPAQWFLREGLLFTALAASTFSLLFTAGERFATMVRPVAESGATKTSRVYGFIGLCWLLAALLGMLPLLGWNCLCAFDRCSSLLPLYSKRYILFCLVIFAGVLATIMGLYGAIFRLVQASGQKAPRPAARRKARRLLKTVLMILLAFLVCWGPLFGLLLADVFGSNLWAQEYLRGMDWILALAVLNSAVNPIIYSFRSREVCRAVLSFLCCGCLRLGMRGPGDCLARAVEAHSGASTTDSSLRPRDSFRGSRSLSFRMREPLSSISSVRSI
# Cl transport mod = KCC2 cotransporter modulators, thallium flux, primary screen, cell-based, HEK293 KCC2, FluoZin-2 fluorescence, MLSMR; KCC2 cells, thallium flux FluoZin-2 fluorescence; 190,000 compounds, 2.2% hits; B-score of Tl+ flux slope (higher = more flux/activation; lower = inhibition) at 10 µM; Solute carrier family 12 member 5 (Homo sapiens), Q9H2X9;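 active means thallium flux slope and its plate-corrected score both differing from the plate sample mean at a set confidence after two filtering rounds, in either direction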;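 further: slope of fluorescence scaled to starting intensity during 10 to 20 s after thallium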
# S1P3 antag = S1P3 receptor antagonists, primary screen, cell-based; inhibition, % at 4.98 µM; 170,000 compounds, 0.27% hits; CHO S1P3 NFAT-BLA reporter, FRET fluorescence, antagonist mode;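 active means inhibition above the plate cutoff, the mean inhibition of test wells on that plate plus 3 SD, cut at about 28% in these data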;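 further: cells challenged with S1P at its EC80 of 0.8 µM; blue over green emission ratio from cleaved BLA substrate after 4 h stimulation; 0% = S1P-stimulated wells and 100% = unstimulated DMSO-only wells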
# S1P4 ag = S1P4 receptor agonists, primary screen, cell-based. 220,000 compounds, 0.35% hits. activation, % at 4.98 µM. Sphingosine 1-phosphate receptor 4 (Homo sapiens), O95977. S1P4-expressing cell line, agonist reporter assay. AID 1509, 2009; in the data active means activation above about 11%;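 further: 0% = DMSO vehicle and 100% = reference agonist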
# RAM network inh = inhibitors of the yeast RAM network, primary screen, dse1pr::URA3 reporter, 5-FOA selection | AID 868, 2007 | S. cerevisiae dse1pr::URA3 reporter, 5-FOA growth OD615, 2 d; analog-sensitive cbk1-as2 kinase mutant strain | 190,000 compounds, 1.8% hits | inhibition, % at 50 µM;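 active means inhibition above a set limit, 3 SD over mean compound inhibition, cut at about 8.4% in these data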;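 further: 0% = DMSO-only wells with no growth and 100% = 10 µM 1-NA-PP1 full growth; inhibition rescues growth on 5-FOA so higher OD means more RAM inhibition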
# ROMK mod = ROMK potassium channel modulators, primary screen, cell-based, thallium flux, MLSMR library. ATP-sensitive inward rectifier potassium channel 1 (Homo sapiens), P48048. Tet-inducible ROMK, thallium flux fluorescence; actives lie on both sides. B-score at 10 µM. 130,000 compounds, 2% hits;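 active means signal ratio slope over the read window, or its plate-corrected B-score, at least 3 SD from the plate mean, either direction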;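 further: B-score of the F/F0 ratio slope over 7 to 12 s after thallium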
# Active calls of the source: *; . = not tested or not shown.
SMILES,S1P4 antag,Cl transport mod,S1P3 antag,S1P4 ag,RAM network inh,ROMK mod
O=C(Cc1ccccc1)N[C@@H](Cc1ccc(O)cc1)C(=O)O,.,-0.52,.,.,.,.
COc1ccccc1Sc1nc(-c2ccccn2)ncc1OC,-11,.,9,2,1,0.44
C[C@@H]1NC(=O)c2cc([N+](=O)[O-])cc(I)c2OCC[C@@H](C(=O)NC(CC(=O)O)C(N)=O)NC(=O)[C@H](CC(N)=O)NC1=O (some centres undefined),3,0.11,-11,1,-1,-0.0016
CC12CC3(C)CC(C)(C1)CC(C(=O)NC(=S)N1CCOCC1)(C2)C3,-3,9.4*,.,0,-1,.
CCN(Cc1ccccc1)C(=O)c1ccc(CNS(=O)(=O)c2ccc(C)cc2)cc1,-1,-0.9,4,2,11*,-0.47
CCSc1nc2ccccc2n1C(=O)/C=C/c1ccc(OC)c(OC)c1,-19,-0.31,-2,2,10*,0.02
Cc1ccc(NC(=S)c2nc3ccccc3[nH]2)cc1,-1,33*,.,2,7,.
CC1CC(C)(C)NC(=S)N1CCC(=O)NCc1ccc(Cl)cc1 (centres undefined),-24,-0.33,-8,1,0,-0.94
O=C1NC(CCc2ccccc2)C(=O)N1CCOc1cccc(Br)c1 (centres undefined),-4,1,-20,-2,7,1.1
CC(=O)NC(c1cccc([N+](=O)[O-])c1)c1c(OC(C)=O)ccc2ccccc12 (centres undefined),-11,-0.27,.,1,1,-0.75
Cc1ccc(-c2nc(NCc3ccco3)n(C(=O)c3ccco3)n2)cc1,-3,-1,9,0,7,0.049
Cc1cccc(/C=c2\s/c(=C\C(=O)C(C)(C)C)[nH]c2=O)c1,-14,12*,.,1,5,.
Cc1cccc(OCCn2nc(C(=O)O)c3ccccc3c2=O)c1,19,-1.4,.,0,4,.
O=C(COc1ccccc1/C=C1\SC(=O)NC1=O)Nc1ccccc1,12,-4.5*,-6,-1,7,-3.2*
O=C(CCC(=O)OC(C(=O)c1ccccc1)c1ccccc1)Nc1ccccc1 (centres undefined),-3,-0.13,.,-2,8,0.025
CCCCCOc1ccc(NC(=O)CSc2cccc3cccnc23)cc1,-7,5.4*,9,-1,7,.
Cc1cccc(Cn2c(C(=O)OC(C)C)cc3c2ccn3C)c1,21,-1.7,.,-1,11*,.
COC(=O)c1ccc(C(=O)OC)c(NC(=S)N2CCOCC2)c1,-16,2.2,-12,3,0,-0.29
COc1cc(C=O)ccc1OCc1ccccc1Br,-23,0.19,-1,2,-1,0.28
Cc1cccc2sc(NC(=O)Cn3cccc3)nc12,-21,12*,-30,1,2,.
COCCSc1ccccc1C(=O)N1CCCC1,-12,-0.44,-8,1,3,.
COc1cc2c(=O)n(CCC(=O)NCC3CCCO3)c(=O)n(CC(=O)c3ccc(Cl)cc3)c2cc1OC (centres undefined),-2,-0.17,-22,1,1,-0.0087
CCCCc1ccc(NC(=O)COc2ccc(C(=O)Nc3ccccc3OCC)cc2)cc1,0,0.3,6,-2,8.7*,.
O=C1OCCC1Sc1nc2ccccc2c(=O)n1-c1ccc(F)cc1 (centres undefined),-9,2.3,-5,1,3,-0.051
Cc1ccc(-c2cc(Cc3ccncc3)c(=O)[nH]n2)cc1,-15,0.55,7,-1,.,-0.13
SMILES,S1P4 antag,Cl transport mod,S1P3 antag,S1P4 ag,RAM network inh,ROMK mod
O=C1CCCCCCC1Sc1ccccc1[N+](=O)[O-] (centres undefined),6,-1.1,.,-1,0,-0.51
CCOC(=O)c1cc2occc2n1CCCN1C(=O)c2ccccc2C1=O,3,.,.,-3,9.2*,-0.64
Cc1ccccc1C(=O)NNC(=O)CSc1nc2ccccc2c(=O)[nH]1,4,-0.87,-3,0,.,0.17
COc1nccnc1NS(=O)(=O)c1ccc(NC(=S)NC(=O)/C=C/c2ccccc2)cc1,-14,1.1,7,0,5,.
O=S(=O)(c1ccccc1)N1CCC2(CC1)OCCO2,4,-1.6,12,0,2,0.93
COc1cc(C2Nc3cccc4cccc(c34)N2)ccc1OC(C)=O,-32,.,-12,0,4,.
Cc1ccc(-n2c(SCC(=O)NCc3ccco3)nc3sc4c(c3c2=O)CC(C)(C)SC4)cc1,-11,-0.17,.,-1,10*,.
CN(C)CCCN1C(=O)c2oc3ccccc3c(=O)c2C1c1cccs1 (centres undefined),-15,7.3*,10,-1,-1,.
CC(C)Cn1c(=O)c(C2=NS(=O)(=O)c3ccccc3N2)c(O)c2ccccc21,-24,8.8*,-29,3,.,.
N#Cc1nc(Cc2cccc3ccccc23)oc1NCCN1CCCCC1,3,-4.3*,-29,0,1,-5.6*
CCOC(=O)Cc1csc(NC(=S)NC(=O)C(C)(C)C)n1,-16,15*,13,1,0,-0.083
COc1ccc(-n2nc(C(=O)NCc3ccco3)c3c4ccccc4n(C)c3c2=O)cc1Cl,-3,0.27,7,2,9.8*,.
O=C1NC(Nc2nccs2)(C(F)(F)F)C(=O)N1CCc1ccccc1 (centres undefined),0,-2.6*,-27,1,-1,1.4
CCC1CCCCN1S(=O)(=O)c1ccc(S(=O)(=O)N(Cc2ccccn2)CC2CCCO2)cc1 (centres undefined),-28,-1,0,0,1,-2.4
c1ccc(-c2nnc(OCC3CCCO3)c3ccccc23)cc1 (centres undefined),-2,-0.46,-15,1,1,0.86
COc1ccc(C)cc1NC(=O)COC(=O)Cc1ccc(-c2ccccc2)cc1,-2,-0.53,1,2,9.6*,.
O=C(NCCCN1CCCC1)c1cc(Sc2ccc(F)cc2)nc2ccccc12,-12,-0.51,-7,1,1,-0.05
O=C(CN1C(=O)CSc2cc(S(=O)(=O)N3CCCCCC3)ccc21)NCCc1ccccc1,-10,-7.8*,-19,4,3,-5.5*
Cn1cccc1C(=O)NC(=O)COC(=O)CNC(=O)c1ccc(Cl)cc1Cl,-6,-0.21,-5,2,5,0.17
COc1cccc(/C=C2/NC(=O)NC2=O)c1OCC(=O)Nc1ccccc1,-15,-0.15,-7,3,4,0.39
COC(=O)C1=C(C)N=C2SCCC(=O)N2C1c1ccc(OC(=O)c2ccco2)cc1 (centres undefined),26,-0.31,.,0,2,-2.2
COc1ccc(CN(C)CC(=O)NC(=O)NCc2ccccc2)cc1OC,-12,5*,8,0,2,.
